# Laboratory results: the supplement of paper PMC10338343
# ± gives the standard deviation.
# Test system: EfPiwi piRISC loaded with L1MC piRNA (26 nt)
# Assay: pre-steady-state target cleavage rate (min^-1); auxiliary factor: 500 nM Ephydatia muelleri Gtsf1; guide: L1MC piRNA 5'p-UAACUAAAUACUAUGCAAGCUGUAGG; MIWI and MILI are mouse PIWI proteins and EfPiwi is from a freshwater sponge; tags in brackets are library labels; higher = faster piRNA-guided slicing of the target
# How it was run: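 Cleave-'n-Seq reactions paired 0.1 nM transcribed, DNA-blocked target RNA library with 1 nM active affinity-purified piRISC holding one synthetic guide, plus or minus 500 nM GTSF1 partner protein, in HEPES–potassium acetate buffer at 33 °C for 0–8 or 0–960 min. After sequencing of uncleaved targets and normalisation to depth and weakly complementary targets, the pre-steady-state cleavage rate was taken from a burst-and-steady-state fit. Three trials were pooled, and k3 was capped at 0.0001 min^-1.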
row,Sequence,pre-steady-state target cleavage rate
1,UCCUGGAUGUCGAACCCUAGUAUUUAGUUA,< 0.0001
2,UCCUGCUUCAGCUUGCAUAGUAUUUACAAA,0.00462 ± 0.0025
3,UCCUGGAUGUCGAACGAUACAUUUUAGUUA,< 0.0001
4,UCCUGCUAAAGCUUGCAUAGUAUUUAGUUA,0.00411 ± 0.0014
5,UCCUGGAUGUCGAACGUAUGUUAUUUAGUUA,< 0.0001
6,UCCUGGUACAGCUUGGAUAGUAUUUAGAAA,0.00277 ± 0.0022
7,UCCUGGAACAGCAUGCAUAGUAUUUAGUUA,0.0466 ± 0.011
8,UCCUGGAUGUCGAACCAUAGUAUCUUAGUUA,< 0.0001
9,UCCUGGAUGUCGAACCAUAGCUAUUUAGUUA,< 0.0001
10,UCCUGGAUGAGCUUGCAUAGUAUUUUCUAA,0.00391 ± 0.0026
11,UCCUGGAUCAGGUUGCAUAGUAUUAAGUUA,0.00407 ± 0.0025
12,UCCUGGAUGUCGAUGCUUAGAAUUUAGUUA,< 0.0001
13,UCCUCCUACAGCUAGCAUAGUAUUUACAAA,0.00397 ± 0.0031
14,UCCUCCUACAGCUUGCAUAGUGAUUUAGUUA,0.00415 ± 0.0025
15,UCCUGGUACAGCUUGCUUAGUUUUUAGUUA,0.00346 ± 0.003
16,UCCUGGAUGUCGAACCAUAGUAUUUACGUUA,< 0.0001
17,UCCUGGAACAGCUAGCAAAGUAUUUAGUUA,0.00366 ± 0.0025
18,UCCUGCUACAGCUUGCAAAGUAAUUAGUUA,0.00362 ± 0.0019
19,UCCUGGAUGUCGAACCAUUGUAUUUAGUAA,< 0.0001
20,UCCUGGAUCGAGCUUGCAUAGUAUUUAGUUA,0.0315 ± 0.0069

row,Sequence,pre-steady-state target cleavage rate
1,UCCUGGAACAGCUUCGAUAGUAUUUAGUUA,0.00251 ± 0.0023
2,UCCUGGAACAAGCUUGCAUAGUAUUUAGUUA,0.0156 ± 0.0043
3,UCCUGGAACUGCUUGCAUUGUAUUUAGUUA,0.00574 ± 0.0019
4,UCCUGGAUGUCGAACGUAAUUAUUUAGUUA,< 0.0001
5,UCCUCCUAGUGCUUGCAUAGUAUUUACAAA,0.00293 ± 0.0029
6,UCCUGGAUGUCGAACCAAAGUAUUUAGUUA,< 0.0001
7,UCCUGGAACAGCUUGCAUAGUACUUUAGUUA,0.00922 ± 0.0033
8,UCCUGCUACAGCUUCCAUAGUAUUUAGAUA,0.00303 ± 0.00093
9,UCCUCCUACAGCUUGCAUAGUAUUAUAGUUA,0.00777 ± 0.0033
10,UCCUGGAACAGCUUCCAUAGUAUUUAGAUA,0.00228 ± 0.0017
11,UCCUCCUACAGCUUGCAUAGUAUUUAGUUA [g2:g26:cont:t1A],0.121 ± 0.034
12,UCCUGGAUCAGCUUGCAUAGUAUAUUAGUUA,0.127 ± 0.043
13,UCCUGGAUGUCGAACGUAUCUAUUUUCUUA,< 0.0001
14,UCCUGCUACACUUGCAUAGUAUUUAGUUA,0.00903 ± 0.0027
15,UCCUGGAUGAGCUUCAUAGUAUUUAGUUA,0.00394 ± 0.0033
16,UCCUGGUACAGCUUGCAUAGUCUUUAGUUA,0.00738 ± 0.0024
17,UCCUGGAUGUGCUUUCAUAGUAUUUAGUUA,0.0041 ± 0.0024
18,UCCUGGAUGUGCAUGCAUAGUAUUUAGAAA,0.00304 ± 0.0022
19,UCCUGCUACAGCUUGGAUAGUAUUUACAAA,0.00306 ± 0.0026
20,UCCUGCUACAGCUUGGAUAGUAUUUUCAAA,0.00307 ± 0.0018
